Laboratory results reported in PubChem BioAssay (NCI).
About 79,000 compounds went through this panel and 15% of them were active in at least one assay; those are over-represented in the sample as a whole. Values without a mark were called inactive. Activity calls are given as the source filed them. Cut-off read from the data, not from the text of the source: active = growth inhibition above about 70%; inactive = the rest.

Test: NCI Yeast Anticancer Drug Screen. Data for the mlh1 rad18 strain (AID 175)
Conditions: S. cerevisiae mlh1 rad18 strain growth inhibition; at 50.0 µM (retest, dose inferred, filed as 5.0); stronger effect = higher value
Method in brief: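 Vehicle-treated cultures served as the reference for growth inhibition in a yeast strain carrying DNA damage repair alterations exposed to each compound.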

| SMILES | growth inhibition |
| --- | --- |
| c1csc(-c2nnc(C34CC5CC(CC(C5)C3)C4)o2)c1 | 98% (active) |
| C/C(O)=C(/C=N/C(=S)Nc1ccc(S(N)(=O)=O)cc1)C(=O)Nc1ccccc1C | -15% |
| CC(C)(Oc1ccc(-c2cccc3ccccc23)cc1)C(=O)O | 49% |
| CCc1scc(C)[n+]1CC(=O)c1cccc([N+](=O)[O-])c1 | 22% |
| O=C1CCC(C(c2ccccc2)(c2ccccc2)c2ccccc2)CC1=O (stereo unspecified) | 99% (active) |
| Clc1ccc(C2SCc3nc4ccccc4n32)cc1Cl (stereo unspecified) | 96% (active) |
| OC(CBr)c1c(Br)ccc2ccccc12 (stereo unspecified) | 90% (active) |
| O=C1OC(c2cccc(Cl)c2)Sc2ccccc21 (stereo unspecified) | 78% (active) |
| c1ccc(N2CCN(c3ccccc3)C2Cc2c[nH]c3ccccc23)cc1 | 99% (active) |
| CC(=O)c1sc(Nc2ccc(Cl)c(Cl)c2)nc1C | 47% |
| Cc1ncn(-c2ccccc2O)c1C | 9% |
| C[n+]1c(/C=C/c2ccc(N3CCCC3)cc2)sc2ccccc21 | 98% (active) |
| COc1ccc(-c2c(C#N)c(S)n(NS(=O)(=O)c3ccc(C)cc3)c(=O)c2C#N)cc1 | 69% |
| N#Cc1c(-c2ccc(Cl)c(Cl)c2)c(-c2ccc(Cl)c(Cl)c2)nn(CCO)c1=O | 96% (active) |
| NCc1ccc(O)c(O)c1O | 83% (active) |
| C[CH2][Sn]([CH2]C)([O]C(=O)c1cc(OC)c(OC)c(OC)c1)[O][Sn]([CH2]C)([CH2]C)[O]C(=O)c1cc(OC)c(OC)c(OC)c1 | 85% (active) |
| C=CCNCCC1CCCCCC1 | 97% (active) |
| Cc1ccc(/C=C/C(=O)/C=C/c2ccc(C)o2)o1 | 98% (active) |
| CCCC(=O)c1cc(O)c(O)c(CN(C)Cc2cc(Cl)cc(C)c2O)c1O | 96% (active) |
| COC(=O)/C(C#N)=C/c1cc(OC)c(O)cc1Br | 76% (active) |
| O=C(/C=C/c1ccccc1)CCN1CCOCC1 | 99% (active) |
| c1cc2c(c3c1CN(C1CCCCC1)CO3)OCN(C1CCCCC1)C2 | 10% |
| CSc1nc2ccccc2s1 | 5% |
| CC1(C)CC(=O)C(CSC(=O)c2ccccc2)=C(O)C1 | 15% |

Same assay, conditions: S. cerevisiae mlh1 rad18 strain growth inhibition; at 50.0 µM; stronger effect = higher value

| SMILES | growth inhibition |
| --- | --- |
| CCOc1ccccc1/C=C1\NC(=O)N(/C=C2\C(=O)Oc3ccccc3C2=O)C1=O | 95.5% (active) |
| CC(NNC(=S)N1CCCC1)c1ccc2ccccc2n1 (stereo unspecified) | 96.4% (active) |
| N#Cc1c(-c2ccc(Cl)cc2)c(C#N)c(=O)n(NS(=O)(=O)c2ccccc2)c1S | 77.5% (active) |
| CC(C)/C=C1\CCOC1=O | 21.7% |
| c1ccc(Nc2nnc3nc(-c4ccccc4)c(-c4ccccc4)nn23)cc1 | 70.1% (active) |
| O=C(NC(c1ccccc1)N1CCOCC1)c1ccccc1 (stereo unspecified) | 98.8% (active) |
| N[C@@H]1CCCC[C@@H]1N.O=C([O-])CN(CP(=O)([O-])[O-])CP(=O)([O-])[O-].[Pt+2] | 99.5% (active) |
| C/C=C\C(/C=C/C)(C(=O)OCCN(C)C)C(/C=C\C)(/C=C/C)C(=O)OCCN(C)C (stereo unspecified) | 97% (active) |
| COc1ccc(CCNC(=S)/N=C\C(C(=O)c2ccccc2)=C(\O)c2ccccc2)cc1OC | 98.6% (active) |
| Cc1ccccc1C1SCc2nc3ccccc3n21 (stereo unspecified) | -25.1% |
| O=C(Nc1ccc(Cl)cc1)Nc1nnc(/C=C/c2ccc(Cl)c(Cl)c2)o1 | -12.1% |
| Cc1c(CCCl)c(N=[N+]=[N-])n2c(nc3ccccc32)c1C#N | 56.5% |
| O=C(OCCCC(C(=O)c1ccccc1)=P(c1ccccc1)(c1ccccc1)c1ccccc1)c1ccccc1 | 54.8% |
| O=C(c1ccccc1)c1ccc(Cl)cc1 | 81.5% (active) |
| O=C1C(C(O)(C(F)(F)Cl)C(F)(F)Cl)CCCC1C(O)(C(F)(F)Cl)C(F)(F)Cl (stereo unspecified) | 99.6% (active) |
| CCN(CC)C(=S)N=Nc1c(O)[nH]c2ccccc12 | 92% (active) |
| c1csc(-c2nnc(C34CC5CC(CC(C5)C3)C4)o2)c1 | 65.3% |
| C/C(O)=C(/C=N/C(=S)Nc1ccc(S(N)(=O)=O)cc1)C(=O)Nc1ccccc1C | 89.4% (active) |
| CC(C)(Oc1ccc(-c2cccc3ccccc23)cc1)C(=O)O | 28.8% |
| CCc1scc(C)[n+]1CC(=O)c1cccc([N+](=O)[O-])c1 | -1.95% |
| O=C1CCC(C(c2ccccc2)(c2ccccc2)c2ccccc2)CC1=O (stereo unspecified) | -10.2% |
| Clc1ccc(C2SCc3nc4ccccc4n32)cc1Cl (stereo unspecified) | 95% (active) |
